Compound activity deposited in PubChem by National Center for Advancing Translational Sciences (NCATS).
This is a sample that favours compounds with a hit; in the whole collection about 19% have one here.
DT40 TDP1 no CPT – qHTS for Inhibitors of human tyrosyl-DNA phosphodiesterase 1 (TDP1): qHTS in cells in absence of CPT | DT40 Tdp1-/- hTDP1 cells, no CPT, ATP luminescence, 48 h | Potency, µM (titrated, usually from 46.2 µM), for inactives: at the highest dose activity change, negative = growth inhibition, usual class: inhibitors | hit rate 15% among 420,000 | AID 686978, 2013; further: nearly all actives have a fitted effect of over 55% in size
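Stably hTDP1-transfected Tdp1-null chicken DT40 cells were treated with library compounds minus camptothecin and grown for at least 48 hr at 37 °C, after which cellular ATP was quantified by luminescence.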
HT1080 IDH1KD tx – qHTS for induction of synthetic lethality in tumor cells producing 2HG: qHTS for the HT-1080-IDH1KD cell line | HT-1080 IDH1 knockdown viability, ATP luminescence, 48 h | Potency, µM (highest dose often 46.1 µM), for inactives: at the top dose activity, negative = toxicity, actives largely listed as cytotoxic | hit rate 2% among 360,000 | AID 686971, 2013;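 further: 0% = DMSO wells and -100% = cell-free medium wells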
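Luminescent ATP read-out (CellTiter-Glo, 10 min at room temperature) after 48 h compound exposure at 37 °C gave viability of IDH1-knockdown HT-1080 cells. Activity was normalised to DMSO and cell-free wells, then fitted as concentration-response curves.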
HT1080NT lethal – qHTS for induction of synthetic lethality in tumor cells producing 2HG: qHTS for the HT-1080-NT fibrosarcoma cell line | hit rate 1.6% among 360,000 | AID 686970, 2013 | Potency, µM (titrated, usually from 46.1 µM), without a hit: top-dose activity, negative = less viability, actives largely listed as cytotoxic | HT-1080-NT fibrosarcoma viability, CellTiter-Glo ATP luminescence, 48 h;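 further: NT is the 2HG producing partner of a matched IDH1 knockdown line; 0% = DMSO-treated cells and -100% = media-only wells without cells; nearly all actives have a fitted effect of over 55% in size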
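Fibrosarcoma NT cells, 750 per well in 5% FBS RPMI, were exposed to compound for 48 hours. Viability: CellTiter-Glo luminescence.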
DT40 TDP1 CPT – qHTS for Inhibitors of human tyrosyl-DNA phosphodiesterase 1 (TDP1): qHTS in cells in presence of CPT; chicken DT40 Tdp1-/-;hTDP1 cells + 20 nM CPT, ATP luminescence, 48 h; Potency, µM (doses to about 46.2 µM), inactives show at the highest dose activity change, negative = growth inhibition, hits mostly inhibitors; hit rate 12% among 420,000; further: nearly all actives have a fitted effect of over 55% in size
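Chicken DT40 Tdp1-/- cells complemented with human TDP1, 400 cells/well, exposed to compounds plus 20 nM camptothecin for at least 48 h at 37 C; viability read as ATP content by CellTiter-Glo luminescence.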
KB-3-1 cytotox – qHTS assay for MDR1-selective chemotherapeutics: Primary screen using the parental adenocarcinoma cell KB-3-1; Potency, µM (titrated, usually from 46.1 µM), actives largely listed as cytotoxic; hit rate 1.4% among 400,000; KB-3-1 viability, CellTiter-Glo ATP luminescence, 72 h; AID 1347075, 2019; further: nearly all actives have a fitted effect of over 60% in size
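Parental KB-3-1 adenocarcinoma cells in phenol-red-free DMEM with 10% FBS were pin-treated with compounds at several concentrations, incubated 72 h at 37 °C, and viability read by CellTiter-Glo luminescence; concentration-effect curves were fitted after normalization.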
KB-V1 cytotox – qHTS assay for MDR1-selective chemotherapeutics: Primary screen using the drug-selected MDR subline cells KB-V1; Potency, µM (titrated, usually from 46.1 µM), actives largely listed as cytotoxic; AID 1347076, 2019; hit rate 3.4% among 400,000; KB-V1 MDR cells viability, CellTiter-Glo, 72 h; further: nearly all actives have a fitted effect of over 60% in size
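In this primary screen, KB-V1 cells overexpressing P-gp are incubated with library compounds (lowest to highest concentration) for 72 h at 37 degrees C before a luminescent ATP viability read.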
An asterisk follows results filed as active; i = inactive; ? = inconclusive; . = not tested or not shown; [ ] = remark or other dose. The call rests on the fitted dose curve; in most records, active means well fitted curve in the direction sought with a large enough effect; inconclusive means small, poorly fitted or top-dose-only effect, or another doubt; inactive means no such curve, though single readings can be large; an effect the other way counts as inactive or inconclusive. Unless noted, on the % scale 0 is the no-effect control and ±100 the full control effect; potency means the concentration at half of the fitted maximal effect.

SMILES	DT40 TDP1 no CPT	HT1080 IDH1KD tx	HT1080NT lethal	DT40 TDP1 CPT	KB-3-1 cytotox	KB-V1 cytotox
CC1CC(OP(O)(=S)c2ccc(N(C)C)cc2NC(=O)c2cccs2)CC(C)(C)C1 (stereo not given)	?	-25.6%	-27.7%	?	?	i
C[C@@H]1CN([C@@H](C)CO)C(=O)CCCn2nncc2CO[C@@H]1CN(C)C(=O)Oc1cccc2ccccc12	0.581µM*	2.6%	2.7%	0.517µM*	i	i
Cc1ccc(-c2c(C)n3c4c(=O)n(C)c(=O)n(C)c4nc3n2CCO)cc1	0.184µM*	.	.	0.259µM*	2.06µM*	i
COc1cccc(C(O)c2nc(-c3ccncc3)cs2)c1 (stereo not given)	9.2µM*	-18.5%	?	23.1µM*	i	?
COc1ccc(-n2nnnc2C(c2ccccc2OC(F)(F)F)N2CCC(n3c(=O)[nH]c4ccccc43)CC2)cc1 (stereo not given)	18.4µM*	?	?	20.6µM*	?	i
CC[C@@]1(O)C(=O)OCc2c1cc1n(c2=O)Cc2cc3c(NC(=O)CN)cccc3nc2-1	0.411µM*	1.84µM*	2.31µM*	0.231µM*	i	i
CCCCOc1nc2ccccc2c(=O)n1-c1ccccc1	?	9.0%	12.8%	?	i	16.4µM*
CC1C(=O)OC2C(O)C34C5OC(=O)[C@@]3(OC3OC(=O)[C@H](O)[C@]34C(C(C)(C)C)C5O)[C@]12O (stereo not given in full)	5.3%	.	.	16.3%	.	.
CC(OC(=O)c1cn(C)c2ccccc12)C(=O)N(C)c1ccccc1 (stereo not given)	?	1.8%	4.7%	-2.8%	i	?
CCCSc1nc2ccccc2c(=O)n1-c1ccccc1OC	20.6µM*	.	.	?	.	.
COc1ccc(CN2CCN(C(=O)Cc3ccccc3)CC2)c(OC)c1	-4.3%	13.3%	8.4%	1.4%	i	i
COc1ccccc1N1C(=O)NC(=O)/C(=C\c2cnn(-c3ccccc3)c2)C1=O	?	?	?	?	i	i
CCOc1c(Cl)cc(CNCCc2c[nH]c3ccccc23)cc1OC	14.6µM*	-8.0%	?	?	?	20.6µM*
CN1CCC2=C[C@@H](O)[C@@H]3OC(=O)c4cc5c(cc4C3C21)OCO5 (stereo not given in full)	-26.1%[9.04 µM]	.	.	-24.6%[9.04 µM]	.	.
COC(=O)C1=C(c2ccc(F)cc2OCc2ccccc2)C[C@@H]2CC[C@H]1N2C(=O)NCCOc1ccccc1Cl	16.4µM*	-12.4%	?	20.6µM*	i	?
CCCc1nc2ccc(Br)cc2c(=O)n1-c1ccc([N+](=O)[O-])c(C(F)(F)F)c1	?	?	?	?	?	16.4µM*
CN1CCN(c2csc3ccc(F)cc3c2=O)CC1	-3.1%	.	.	4.8%	i	i
CC1CC[C@@]2(OC1)O[C@@H]1[C@@H](O)[C@H]3C4CC[C@H]5C[C@@H](O[C@@H]6O[C@H](CO)[C@H](O[C@@H]7O[C@H](CO)[C@@H](O)[C@H](O[C@@H]8OC[C@@H](O)[C@H](O)[C@H]8O)[C@H]7O[C@@H]7O[C@H](CO)[C@@H](O)[C@H](O[C@@H]8O[C@H](CO)[C@@H](O)[C@H](O)[C@H]8O)[C@H]7O)[C@H](O)[C@H]6O)[C@H](O)C[C@]5(C)C4CC[C@]3(C)[C@H]1[C@@H]2C (stereo not given in full)	6.68µM*	.	.	5.31µM*	.	.
CN1C(=O)N(C)C(=O)C2(Cc3cc([N+](=O)[O-])ccc3N(C)C2)C1=O	10.6%	2.0%	3.4%	-2.6%	i	i
CC(=O)Nc1cccc(-c2csc(C(O)c3cccc(Cl)c3)n2)c1 (stereo not given)	18.4µM*	-19.3%	-29.1%	23.1µM*	i	i
CC(=NCc1ccc2c(c1)OCO2)c1c(O)n(-c2ccccc2)c(=O)[nH]c1=O	8.3%	?	-1.7%	-0.5%	?	i
CCCNC(=O)c1cc2c(c(-c3cccc(-c4cc5ccccc5o4)c3)n1)[C@@H](CCO)N(C(=O)NC(C)C)C2	?	?	?	?	?	18.4µM*
CC1CCN(C(=O)Cn2c3ccccc3c3nc4n(c(=O)c32)CCCS4)CC1	?	-5.4%	-8.6%	23.1µM*	i	i
Cn1c(O)c(C=NCc2cccs2)c(=O)n(C)c1=O	0.5%	14.5%	3.6%	?	i	i
Cc1cccc(-n2c(O)c(C=NCCN3CCCCC3)c(=O)[nH]c2=O)c1	-4.7%	1.2%	-4.0%	0.7%	i	i
SMILES	DT40 TDP1 no CPT	HT1080 IDH1KD tx	HT1080NT lethal	DT40 TDP1 CPT	KB-3-1 cytotox	KB-V1 cytotox
Cc1ccccc1-n1c(/C=C/c2ccccc2F)nc2ccccc2c1=O	8.2µM*	.	.	20.6µM*	.	.
Clc1cccc(C(c2ccc3nc[nH]c3c2)n2ccnc2)c1 (stereo not given)	26.6µM*	.	.	?	.	.
COC(=O)C1=C(c2ccc(F)cc2OCc2ccccc2)C[C@@H]2CC[C@H]1N2C(=O)NC(C)C	20.6µM*	-0.1%	10.1%	?	i	i
CCC(C)NC(=O)CCC(=O)OC1O[C@H]2OC3(C)CC[C@H]4[C@H](C)CCC(C1C)C24OO3 (stereo not given in full)	0.184µM*	7.31µM*	7.31µM*	0.206µM*	5.17µM*	i
CS(=O)(=O)N1CCN(C(=N)N[N+](=O)[O-])CC1	?	11.7%	-4.2%	?	i	i
O=C(NCCSc1c(-c2ccc(F)cc2)[nH]c2ccccc12)c1ccc(S(=O)(=O)N2CCOCC2)cc1	4.11µM*	.	.	5.17µM*	.	.
CC(C)(C)c1csc(NC(=O)Nc2ccccc2)n1	?	?	?	-25.4%	i	i
